From PubChem BioAssay (NCATS)
Inconclusive results are not listed. Where a call stands in place of a potency, no number is given. Activity calls are given as the source filed them. Calls come from the whole dose curve; as a rule, active = well fitted curve in the direction sought with a large enough effect; inconclusive = small, poorly fitted or top-dose-only effect, or another doubt; inactive = no such curve, though single readings can be large; an effect the other way counts as inactive or inconclusive.

Assay: qHTS of pediatric cancer cell lines to identify multiple opportunities for drug repurposing: Primary screen for OHS-50 cells (AID 1347103); note: nearly all actives have a fitted effect of over 40% in size
Details: OHS-50 osteosarcoma viability, CellTiter-Glo luminescence, 48 h; series mostly up to 57.3 µM
Summary of the method: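 Cells (500-1,000/well) rested 5 h, then received compounds for 48 h; metabolically active cells were measured by CellTiter-Glo luminescence. Final concentrations spanned up to 46 µM (MIPE, 11-point) or 0.59 nM-46 µM (NPC, 8-point) in primary screens, 11-point in follow-ups.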
Potency is the fitted concentration of half-maximal effect.

Structure (SMILES) | Potency
Cn1c(=O)c2[nH]c(Br)nc2n(C)c1=O | inactive
CC[C@H](c1ccc(O)cc1)[C@@H](CC)c1ccc(O)cc1 | 27.6 µM (active)
CCN1CCCC(OC(=O)C(c2ccccc2)c2ccccc2)C1 (centres undefined) | inactive
CCOc1ccc(NC(C)=O)cc1 | inactive
CCCCCCCCNC(C)C(O)c1ccc(SC(C)C)cc1 (centres undefined) | 21.9 µM (active)
COc1ccc(C(=O)c2ccccc2)c(O)c1 | inactive
CCOc1ccccc1C(N)=O | inactive

Assay: qHTS of pediatric cancer cell lines to identify multiple opportunities for drug repurposing: Primary screen for RD cells (AID 1347104); note: nearly all actives have a fitted effect of over 55% in size
Details: RD rhabdomyosarcoma viability, CellTiter-Glo luminescence, 48 h; series mostly up to 46 µM
Summary of the method: (§1)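 Primary screen of approved and investigational compounds on cells in growth media at 37 degrees C, 5% CO2. MIPE set at 11-point and NPC set at 8-point dilutions; viability scored by ATP-based luminescence at 48 hours.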

Structure (SMILES) | Potency
O=C(O)c1ccc(S(=O)(=O)N(Cl)Cl)cc1 | inactive
CC(C)(C)NC[C@H](O)COc1cccc2c1CCCC2=O | inactive
COc1cc(C(=S)N2CCOCC2)ccc1O | inactive
CCN1/C(=C/C=C/c2sc3ccccc3[n+]2CC)Sc2ccccc21 | 1.16 µM (active)
O=C1C(CCS(=O)c2ccccc2)C(=O)N(c2ccccc2)N1c1ccccc1 (centres undefined) | inactive
CCCCNc1ccc(C(=O)OCCOCCOCCOCCOCCOCCOCCOCCOCCOC)cc1 | inactive
O[C@@H](c1cc(C(F)(F)F)nc2c(C(F)(F)F)cccc12)[C@H]1CCCCN1 | 23.7 µM (active)
CC[N+](C)(CC)CCOC(=O)C(O)(c1ccccc1)C1CCCCC1 (centres undefined) | inactive
C/C=C/C=N/NC(=O)c1ccncc1 | inactive
CCCCCCCCCCCCCCC[C@H](O)[C@@H](N)CO | inactive
COc1cc(NS(=O)(=O)c2ccc(N)cc2)ncn1 | inactive
O=C(Nc1cccc(C2=NCCN2)c1)Nc1cccc(C2=NCCN2)c1 | inactive
CCN(CC)CCOc1ccc2c(c1)C(=O)c1cc(OCCN(CC)CC)ccc1-2 | 21.1 µM (active)
Nc1nc(N)c(-c2ccccc2)s1 | inactive
COC(=O)C(c1ccccc1Cl)N1CCc2sccc2C1 (centres undefined) | inactive
CCCCCCCCCCCCCC[N+](C)(C)Cc1ccccc1 | 21.1 µM (active)
Cc1cccc(C)c1NC(=O)c1ccccc1C(=O)O | inactive
COc1ccccc1N1CCN(CCCCNC(=O)c2ccc(-c3ccc(C(C)=O)cc3)cc2)CC1 | inactive
O=C(O)CCc1nc2ccccc2[nH]1 | inactive
Oc1ccc(Cl)cc1Cc1cc(Cl)ccc1O | 21.1 µM (active)
NCCNc1cccc2ccccc12 | inactive
CCCN(CCC)S(=O)(=O)c1ccc(C(=O)O)cc1 | inactive
CC(=O)O[C@]1(C(C)=O)CC[C@H]2[C@@H]3C=C(C)C4=CC(=O)CC[C@]4(C)[C@H]3CC[C@@]21C | inactive
O=C1c2cccc3c2[C@H](CCC3)CN1[C@@H]1CN2CCC1CC2 | inactive
NC(=S)N/N=C/c1cccnc1 | inactive
O=[N+]([O-])c1ccc(/C=N\O)o1 | inactive
Cn1c(=O)c2[nH]c(Br)nc2n(C)c1=O | inactive
CCN1CCCC(OC(=O)C(c2ccccc2)c2ccccc2)C1 (centres undefined) | inactive
CCOc1ccc(NC(C)=O)cc1 | inactive
COc1ccc(C(=O)c2ccccc2)c(O)c1 | inactive

Assay: qHTS of pediatric cancer cell lines to identify multiple opportunities for drug repurposing: Primary screen for MG 63 (6-TG R) cells (AID 1347105); note: nearly all actives have a fitted effect of over 50% in size
Details: MG 63 (6-TG R) viability, CellTiter-Glo, 48 h; series mostly up to 46 µM
Summary of the method: as §1

Structure (SMILES) | Potency
O=C(O)c1ccc(S(=O)(=O)N(Cl)Cl)cc1 | inactive
CC(C)(C)NC[C@H](O)COc1cccc2c1CCCC2=O | inactive
COc1cc(C(=S)N2CCOCC2)ccc1O | inactive
CCN1/C(=C/C=C/c2sc3ccccc3[n+]2CC)Sc2ccccc21 | 1.84 µM (active)
CC(=O)OC[C@H]1O[C@@H](n2ncc(=O)[nH]c2=O)[C@H](OC(C)=O)[C@@H]1OC(C)=O | inactive
O=C1C(CCS(=O)c2ccccc2)C(=O)N(c2ccccc2)N1c1ccccc1 (centres undefined) | inactive
O[C@@H](c1cc(C(F)(F)F)nc2c(C(F)(F)F)cccc12)[C@H]1CCCCN1 | 26.6 µM (active)
CC[N+](C)(CC)CCOC(=O)C(O)(c1ccccc1)C1CCCCC1 (centres undefined) | inactive
C/C=C/C=N/NC(=O)c1ccncc1 | inactive
CCCCCCCCCCCCCCC[C@H](O)[C@@H](N)CO | inactive
COc1cc(NS(=O)(=O)c2ccc(N)cc2)ncn1 | inactive
O=C(Nc1cccc(C2=NCCN2)c1)Nc1cccc(C2=NCCN2)c1 | inactive
CCN(CC)CCOc1ccc2c(c1)C(=O)c1cc(OCCN(CC)CC)ccc1-2 | inactive
Nc1nc(N)c(-c2ccccc2)s1 | inactive
COC(=O)C(c1ccccc1Cl)N1CCc2sccc2C1 (centres undefined) | inactive
Cc1cccc(C)c1NC(=O)c1ccccc1C(=O)O | inactive

Structure (SMILES) | Potency
COc1ccccc1N1CCN(CCCCNC(=O)c2ccc(-c3ccc(C(C)=O)cc3)cc2)CC1 | inactive
CC(=O)O[C@]1(C(C)=O)CC[C@H]2[C@@H]3C=C(Cl)C4=CC(=O)CC[C@]4(C)[C@H]3CC[C@@]21C | inactive
O=C(O)CCc1nc2ccccc2[nH]1 | inactive
Oc1ccc(Cl)cc1Cc1cc(Cl)ccc1O | 16.8 µM (active)
NCCNc1cccc2ccccc12 | inactive
CCCN(CCC)S(=O)(=O)c1ccc(C(=O)O)cc1 | inactive
O=C1c2cccc3c2[C@H](CCC3)CN1[C@@H]1CN2CCC1CC2 | inactive
O=C(CCCN1CC=C(n2c(=O)[nH]c3ccccc32)CC1)c1ccc(F)cc1 | inactive
NC(=S)N/N=C/c1cccnc1 | inactive
O=[N+]([O-])c1ccc(/C=N\O)o1 | inactive
Cn1c(=O)c2[nH]c(Br)nc2n(C)c1=O | inactive
CC[C@H](c1ccc(O)cc1)[C@@H](CC)c1ccc(O)cc1 | 13.3 µM (active)
CCN1CCCC(OC(=O)C(c2ccccc2)c2ccccc2)C1 (centres undefined) | inactive
CCOc1ccc(NC(C)=O)cc1 | inactive
COc1ccc(C(=O)c2ccccc2)c(O)c1 | inactive
CCOc1ccccc1C(N)=O | inactive
